The values below come from PubChem BioAssay AID1347131 (National Center for Advancing Translational Sciences (NCATS), 2019).

Screen size: about 410,000 compounds; about 2,000 (0.49%) were called active. Inconclusive results (about 8%) are left out. Calls follow the shape of the full dose curve; tested in HEK293 reporter line. The list comes from a sample in which actives are over-represented; it also holds similar structures and randomly drawn compounds. A call without a number means that no potency is given here.
Potency is read from the fitted curve at half-maximal effect.

This test is described as follows: qHTS Assay for Foot and Mouth Disease Virus Antivirals: Primary Screen against the MLPCN compound library. Also: nearly all actives have a fitted effect of over 55% in size. Conditions: FMDV antiviral cell-based qHTS; series mostly up to 57.9 µM.
Consider `Cc1ccc(S(=O)(=O)Nc2c(C)cc([N+](=O)[O-])cc2C)cc1`, for which the Potency entry was “inactive”.
The result for `Cn1ncc(S(=O)(=O)Cc2ccccc2)c(Cl)c1=O` reads 20 µM (active).
The result for `Cc1ccc(-c2nc(CS(=O)CC(=O)N3CCN(c4ccc(F)cc4)CC3)c(C)o2)cc1` (configuration not stated) reads “inactive”; that for `C/C(=N\NC(=O)c1cc(-c2cccs2)nc2ccccc12)c1ccccn1`, “inactive”.
The result for `CCOc1ccc(C=NNC(=O)c2cccc3ccccc23)cc1OCC` reads “inactive”; that for `CCN1CCN(c2cc(-c3ccccc3)nc3cc(-c4cccc(F)c4)nn23)CC1`, “inactive”.
Turning to `Cc1cc(OCCCCN2C(=O)NC(C)(C)C2=O)cc(C)c1Cl`, the Potency result was “inactive”.
The result for `CC1(C)Cc2ccccc2-c2nnc(-c3ccc4ccccc4n3)n21` reads “inactive”; that for `CC(=O)Nc1ccc(S(=O)(=O)c2ccc([N+](=O)[O-])cc2)cc1`, “inactive”; that for `CCCCCn1c(CCCNC(=O)c2cccc(C)c2)nc2ccccc21`, “inactive”.
The result for `COc1cccc(N2CCN(c3c4c(nc5nncn35)CCC4)CC2)c1` reads 14.1 µM (active).
With `Brc1ccc([C@H]2C=C[C@H]3CCCN4CC[C@H]2[C@@H]3[C@]42CO2)cc1`, the Potency result was “inactive”.
The same measure for `Cc1ccc(S(=O)(=O)N/N=C/c2ccc(OCC(=O)N3CCOCC3)cc2)cc1`: “inactive”.
The result for `Cc1ccc2c(c1)N(C(=O)Nc1cccc3c1CCCC3)CCO2` reads “inactive”; that for `CCOC(=O)c1cn[nH]c1NC(=S)Nc1ccc(OC)cc1`, 17.8 µM (active).
The same measure for `CCOC(=O)c1cc(-c2ccccc2)sc1NC(=O)CCN1C(=O)c2ccccc2C1=O`: “inactive”.
With `O=C1c2cccnc2Oc2ccc(Cl)cc2N1Cc1ccc(F)cc1`, the Potency entry is “inactive”.
The same measure for `Nc1cc(C(=O)OCC(=O)NCCNC(=O)COC(=O)c2ccc(Cl)c(N)c2)ccc1Cl`: “inactive”.
The result for `Nc1nc(CSc2n[nH]c(-c3ccccc3)n2)nc(Nc2ccccc2)n1` reads 25.1 µM (active).
The same measure for `Cc1ccc(C(=O)OCC(=O)Nc2ccc(C)c(S(=O)(=O)N3CCCCC3)c2)c(O)c1`: “inactive”.
For `Cc1[nH]n(-c2ccc(F)cc2)c(=O)c1/C=N/c1sc2c(c1C#N)CCCC2`, the Potency entry was “inactive”.
As for `C=CC[C@@H](Cc1ccc(F)cc1)C(=O)OC[C@H]1CCCN1C(=O)[C@@H](CC=C)CC(=O)N(CCO)Cc1ccccc1`, the Potency entry was “inactive”.
The result for `COc1ccc(C(=O)Nc2onc3c2CCCC3)cc1` reads 12.6 µM (active).
The result for `Cc1nn(-c2ccccc2)nc1C(=O)NN` reads “inactive”.
The same measure for `CN(CCOc1ccc(Cl)cc1)CC(=O)Nc1ccc(OC(F)(F)F)cc1`: “inactive”.
In the case of `CCN(CC)CCNC(=O)COc1ccc(OC)cc1`, the Potency result was “inactive”.
The result for `CN(C)N(Cc1ccccc1)C(=O)C(O)(c1ccccc1)c1ccccc1` reads “inactive”; that for `Cc1cc2nc(-c3nnnn3Cc3ccccc3)c(=O)[nH]c2cc1C`, “inactive”; that for `O=C(CSCc1ccc(F)cc1)N1CCN(c2ccc(F)cc2)CC1`, “inactive”.
The same measure for `Cc1ccccc1C(=O)N1CCC(C(=O)Nc2cc(C(F)(F)F)ccc2N2CCCC2)CC1`: “inactive”.
The result for `Cc1cc(C(=O)Nc2nc(C)c(C(=O)N(C)C)s2)ccc1[N+](=O)[O-]` reads 15.8 µM (active).
As for `O=C(c1cc2ccc3cccnc3c2[nH]1)N1CCN(c2cccc(Cl)c2)CC1`, the Potency entry was “inactive”.
`Cc1ccc(-c2cc(-c3ccccc3)no2)c(O)c1`: the Potency was 5.01 µM (active).
The result for `COc1cccc(Oc2cnc(N)nc2-c2ccc(OC)cc2O)c1` reads “inactive”; that for `COc1cc(CNc2ncnc3c2ncn3[C@H]2CN(Cc3ccc(F)cc3)C[C@@H](CO)O2)cc(OC)c1OC`, “inactive”; that for `CCOc1ccc(CCNC(=O)COC(=O)COc2cc(C)cc(C)c2)cc1OCC`, “inactive”.
The result for `CC1(C)NC(=O)N(CCCCOc2ccc3c(c2)CCC3)C1=O` reads “inactive”.
The result for `Cn1c(=O)[nH]c(=O)c2c1nc(N1CCCCC1)n2CCOc1ccccc1` reads “inactive”.
Take `CC(C)c1ccc(NC(=O)c2cc(S(=O)(=O)N(C)C3CCCCC3)ccc2F)cc1`: the Potency entry is “inactive”.
The same measure for `Cc1ccccc1CS(=O)(=O)c1cn(CC(=O)N2CCC(C)CC2)c2ccccc12`: “inactive”.
The result for `CSc1nc2ccc(NC(=O)c3ccccn3)cc2s1` reads 15.8 µM (active); that for `COc1cccc(-c2sc3ccc(OC)cc3c2-c2ccc(OCCN3CCCC3)cc2)c1`, “inactive”; that for `COc1ccc(N2CCN(C(=O)Cn3cnc4c(cnn4-c4ccc(C)cc4)c3=O)CC2)cc1`, “inactive”.
The same measure for `Cc1ccc(-c2nc(CCNC(=O)c3ccco3)cs2)cc1`: “inactive”; for `COc1ccc(CCN(C)C(=O)c2cc(S(=O)(=O)N3CCCCC3)ccc2Cl)cc1OC`: “inactive”; for `Cc1ccc(-c2nnc(-c3ccccc3)c(N3CCOCC3)n2)cc1`: “inactive”.
In the case of `O=C(O)c1ccc(N/N=C/c2cc(Br)cs2)cc1`, the Potency is 11.2 µM (active).
The same measure for `Cc1ccc(NC(=O)CN2C(=O)NC3(CCCCC3C)C2=O)cc1S(=O)(=O)N1CCCCC1` (configuration not stated): “inactive”; for `N#CC1=C(N)C(C#N)(C#N)[C@H](c2ccoc2)[C@H]2CN(Cc3ccccc3)CC=C12`: “inactive”.
The same measure for `CS(=O)(=O)c1nc(-c2ccc(Br)cc2)cc(-c2ccccc2)c1C#N`: 25.1 µM (active); for `Cc1cccc(CNc2ncnc3ccc(-c4ccc5c(c4)OCCO5)cc23)c1`: “inactive”.
In the case of `Cc1sc2ncnc(NCC(c3ccco3)N3CCCC3)c2c1C` (configuration not stated), the Potency entry is “inactive”.
The result for `COc1cc(NC(=O)Cc2ccc(S(=O)(=O)N3CCOCC3)s2)c(OC)cc1Cl` reads “inactive”.
The same measure for `O=C(c1ccco1)N1CCN(c2ncnc3c2[nH]c2ccc(Br)cc23)CC1`: 31.6 µM (active); for `COc1ccc(Oc2ncc3nc(-c4ccccc4)c(=O)n(CCC#N)c3n2)cc1`: “inactive”.
`COc1ccc(C(=O)Nc2ccc(C)cn2)c(OC)c1`: the Potency result was “inactive”.
The same measure for `Cc1cccc(NC(=O)CSc2nnc(NC(=O)CN3CCOCC3)s2)c1`: “inactive”.
The result for `CC(C)(C)c1ccc(C(=O)O/N=C(\N)c2ccccn2)cc1` reads “inactive”; that for `CCOC(=O)c1sc2ccc(S(=O)(=O)N3CCCCC3)cc2c1N`, 17.8 µM (active).
The result for `O=C1NC(=O)N(Cc2ccccc2)C(=O)/C1=C\N1CCCc2ccccc21` reads “inactive”; that for `CCN(C(=O)COC(=O)/C=C/c1cccc(Br)c1)C1CCS(=O)(=O)C1` (configuration not stated), “inactive”.
Consider `COc1cc(OC)cc(C(=O)Nc2nnc(SCC(=O)NCc3ccco3)s2)c1`, for which the Potency result was “inactive”.
